Screens (PubChem)
Hits are enriched below; roughly 19% of the tested compounds scored in any of these assays.
HT1080-NT tox: kills 2HG-producing HT-1080-NT fibrosarcoma cells | HT-1080-NT fibrosarcoma viability, CellTiter-Glo ATP luminescence, 48 h | Potency, µM (series often up to 46.1 µM), actives largely listed as cytotoxic | 360,000 compounds, 1.6% hits | AID 686970;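 also: NT is the 2HG producing partner of a matched IDH1 knockdown line; nearly all actives have a fitted effect of over 55% in size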
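Read-out is CellTiter-Glo luminescence after 10 minutes at room temperature, following 48 hours' compound treatment of HT-1080-NT cells (750 cells/well, RPMI, 5% FBS, 37 degrees C).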
HT1080 IDH1KD tx: toxicity to HT-1080 IDH1 knockdown cells (counter line); HT-1080 IDH1 knockdown viability, ATP luminescence, 48 h; Potency, µM (series often up to 46.1 µM), hits mostly cytotoxic; AID 686971; 360,000 compounds, 2% hits
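Cytotoxicity counter-line: IDH1KD HT-1080, 48 h, CellTiter-Glo. Curves classed by r2, magnitude and activity.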
TDP1 cell CPT: DT40-hTDP1 cell growth loss with CPT | chicken DT40 Tdp1-/-;hTDP1 cells + 20 nM CPT, ATP luminescence, 48 h | Potency, µM (doses to about 46.2 µM), hits mostly inhibitors | 420,000 compounds, 12% hits; also: nearly all actives have a fitted effect of over 55% in size
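Chicken DT40 Tdp1-/- cells stably complemented with human TDP1 were seeded at 400 cells/well in medium containing 20 nM camptothecin, exposed to pin-transferred compounds, and grown at 37 °C for at least 48 hr. Viability was read as ATP luminescence.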
ELG1 DNA repair: blocks ELG1-dependent DNA repair in HEK293T cells; HEK293T ELG1-luciferase reporter, luminescence, 16 h; DNA damage induced by 5-fluorouridine; Potency, µM (doses to about 46.1 µM), usual class: inhibitors; 330,000 compounds, 2.3% hits; also: nearly all actives have a fitted effect of over 55% in size
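DMSO vehicle served as the neutral condition. Each well held 2,000 cells given 5-fluorouridine plus compound; after 16 hr at 37 °C/5% CO2, ONE-Glo was added and luciferase measured 30 min later.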
IL-1B inflam inh: inhibitors of inflammasome signaling (IL-1 beta secretion). THP-1 LPS/ATP IL-1B secretion, AlphaLISA, 16 h; stronger effect = lower value. activity change, % at 57.5 µM. 360,000 compounds, 4.7% hits. AID 743279; in the data active = activity change below about -50%; inconclusive = mostly about -30% to -49%
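Secreted IL-1B measured by AlphaLISA bead assay after 16 h compound exposure of THP-1 cells; compounds (final up to 57.5 uM) added 1 h before LPS (250 ng/mL) and ATP (1.25 mM) stimulation; lower signal means less secretion.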
TDP1 cell noCPT: qHTS for Inhibitors of human tyrosyl-DNA phosphodiesterase 1 (TDP1): qHTS in cells in absence of CPT | DT40 Tdp1-/- hTDP1 cells, no CPT, ATP luminescence, 48 h | Potency, µM (top dose mostly 46.2 µM), hits mostly inhibitors | 420,000 compounds, 15% hits | AID 686978, 2013; also: nearly all actives have a fitted effect of over 55% in size
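Growth kinetics read by CellTiter-Glo luminescence after ≥48 hr at 37 °C. Cells: DT40 Tdp1-/- stably carrying human TDP1, 400 per well, compound exposure in the absence of CPT (DMSO vehicle).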
Each line names hits and unclear results; the compound was inactive in the other large screens. Unless noted, calls follow the shape of the dose curve; as a rule, active = well fitted curve in the direction sought with a large enough effect; inconclusive = small, poorly fitted or top-dose-only effect, or another doubt; inactive = no such curve, though single readings can be large; an effect the other way counts as inactive or inconclusive.

CCc1cccc(C)c1NC(=O)NC1COc2ccccc2C1 (centres undefined)	none (no result: HT1080-NT tox, HT1080 IDH1KD tx, ELG1 DNA repair, IL-1B inflam inh)
O=C(O)/C=C/C(=O)c1ccc2c(c1)NC(=O)CO2	none
COc1ccc(C(=O)Cn2c(C)nc([N+](=O)[O-])c2Br)cc1	HT1080-NT tox inconclusive, HT1080 IDH1KD tx inconclusive, TDP1 cell CPT 7.3µM, ELG1 DNA repair inconclusive, TDP1 cell noCPT 23µM (no result: IL-1B inflam inh)
O=C1c2ccccc2C(=O)N1C1C(=O)N2CCSC12C(=O)OCc1ccccc1 (centres undefined)	none (no result: ELG1 DNA repair)
COc1cc(C2C3=C(COC3=O)Oc3cc4c(cc32)OCO4)ccc1O (centres undefined)	HT1080-NT tox inconclusive, HT1080 IDH1KD tx inconclusive, TDP1 cell CPT 0.82µM, TDP1 cell noCPT 0.58µM (no result: ELG1 DNA repair)
CCCc1cc(N2CCN(c3cc(Cl)ccc3C)CC2)n2cnnc2n1	TDP1 cell CPT 13µM, TDP1 cell noCPT 5.2µM (no result: HT1080-NT tox, HT1080 IDH1KD tx, ELG1 DNA repair, IL-1B inflam inh)
CC(C)NC(=O)C1(C)CCCN1Cc1csc2ccccc12 (centres undefined)	TDP1 cell CPT inconclusive, TDP1 cell noCPT inconclusive (no result: ELG1 DNA repair)
O=C1C(Cl)=C(NCc2cccnc2)C(=O)c2ccccc21	HT1080-NT tox 18.4µM, HT1080 IDH1KD tx inconclusive, TDP1 cell CPT 13µM, ELG1 DNA repair 20.6µM, IL-1B inflam inh -101.2, TDP1 cell noCPT 8.2µM
C=CCc1c(C)nc(-c2ccccc2)nc1Nc1ccccc1O	HT1080-NT tox inconclusive, HT1080 IDH1KD tx 16µM, TDP1 cell CPT inconclusive, ELG1 DNA repair inconclusive, TDP1 cell noCPT inconclusive
N=c1n(Cc2ccc(Cl)cc2)c2ccccc2n1CC(O)COc1ccccc1 (centres undefined)	HT1080-NT tox 21µM, HT1080 IDH1KD tx 15µM, TDP1 cell CPT inconclusive, ELG1 DNA repair inconclusive, IL-1B inflam inh -97, TDP1 cell noCPT 8.2µM
COc1cc(NC(=O)NC(C)c2c(-n3cccc3)sc3c2CCN(C)C3)cc(OC)c1 (centres undefined)	TDP1 cell CPT 23µM, TDP1 cell noCPT 23µM (no result: HT1080-NT tox, HT1080 IDH1KD tx, ELG1 DNA repair, IL-1B inflam inh)
Cc1ccc(NC(=O)CCCn2c(=O)c3cccn3c3ccccc32)c(Cl)c1	TDP1 cell CPT 15µM, TDP1 cell noCPT 12µM (no result: HT1080-NT tox, HT1080 IDH1KD tx, ELG1 DNA repair, IL-1B inflam inh)
CCCCNS(=O)(=O)c1ccc(NC(=O)C(Sc2ccccc2)c2ccccc2)cc1 (centres undefined)	HT1080-NT tox inconclusive, HT1080 IDH1KD tx inconclusive, TDP1 cell CPT inconclusive, ELG1 DNA repair 18µM, IL-1B inflam inh inconclusive, TDP1 cell noCPT inconclusive
Cc1cc(=O)[nH]c2ccc(S(=O)(=O)NCc3ccccc3)cc12	none
COc1ccc(S(=O)(=O)N2CCOCC2)cc1NC(=O)c1ccc(OC(F)F)cc1	TDP1 cell CPT inconclusive, TDP1 cell noCPT inconclusive
Cc1ccc(-c2ccc(CCC(=O)O)n2NC(=O)c2ccc([N+](=O)[O-])cc2)cc1	none
COC(=O)c1cccc(S(=O)(=O)N(Cc2ccco2)Cc2cc3ccc(OC)cc3[nH]c2=O)c1	TDP1 cell CPT inconclusive, ELG1 DNA repair inconclusive
CCOC(=O)c1c(NC(=O)C2C3C=CC(C3)C2C(=O)O)sc2c1CCC(CC)C2 (centres undefined)	HT1080-NT tox inconclusive, HT1080 IDH1KD tx inconclusive, TDP1 cell CPT 16µM, TDP1 cell noCPT inconclusive
COc1ccc(CCCNC(=O)C2Cc3c(-c4cccc(C(C)=O)c4)ccnc3O2)cc1 (centres undefined)	HT1080-NT tox inconclusive, HT1080 IDH1KD tx inconclusive, TDP1 cell CPT 3.7µM, TDP1 cell noCPT 4.6µM (no result: ELG1 DNA repair)
C#CC1(O)CCC2C3CCC4=C(CCC(=O)C4)C3CCC21C (centres undefined)	TDP1 cell CPT inconclusive, TDP1 cell noCPT inconclusive (no result: ELG1 DNA repair)
Cc1cccc(Oc2ccc3c(c2)cc(C(=O)O)n3C)c1	none
CCNC(=O)N1CCCC(C(=O)c2ccc(OC)c(OC)c2)C1 (centres undefined)	none
Cc1ccn2c(Nc3c(C)cccc3C)c(-c3ccc(Cl)s3)nc2c1	TDP1 cell CPT 13µM, TDP1 cell noCPT 18.4µM (no result: HT1080-NT tox, HT1080 IDH1KD tx, ELG1 DNA repair, IL-1B inflam inh)
Cc1scc(C(=O)N/N=C/c2ccc(OC(C)C)cc2)c1C	TDP1 cell CPT inconclusive, ELG1 DNA repair inconclusive, IL-1B inflam inh -70, TDP1 cell noCPT inconclusive
c1csc(C2=NNC(=NC3CCCCC3)SC2)c1	TDP1 cell CPT inconclusive, ELG1 DNA repair inconclusive, TDP1 cell noCPT 23µM
